Measured values published in PubChem BioAssay (NCATS).
“And” between values parts separate entries of the source, which are not always exact repeats. Equal values may be shown once. Results filed as inconclusive are left out. Where a structure was tested more than once in an assay, its records may differ in their call. A number with no mark means an inactive call. The source made the active and inactive calls. Calls come from the whole dose curve; as a rule, active = well fitted curve in the direction sought with a large enough effect; inconclusive = small, poorly fitted or top-dose-only effect, or another doubt; inactive = no such curve, though single readings can be large; an effect the other way counts as inactive or inconclusive. Non-standard residues stand in square brackets, D forms with d. Residues, ends and D or L forms follow the SMILES beside them. Orn = NCCC[C@H](N)C(=O)O

Columns and labels:
W2 = experiment: qHTS profiling for inhibitors of Plasmodium falciparum proliferation (AID 504749); note: nearly all actives have a fitted effect of over 60% in size; note: potency is the fitted concentration of half-maximal effect; settings: P. falciparum in erythrocytes, SYBR Green DNA, 72 h; series mostly up to 28.7 µM
Summary of the method: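 Readout was DNA-dye fluorescence from lysed cultures, ex 485/em 535 nm. Parasitized red cells had grown 72 h with compound; data scaled between 0.29 uM artemisinin and DMSO wells and corrected using vehicle-only plates.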

KB-3-1 = experiment: Cytotoxic Profiling of Annotated Libraries Using Quantitative High-Throughput Screening (AID 1296008); settings: Five cell lines viability, CellTiter-Glo ATP luminescence, 48-72 h; max response: stronger effect = lower value; note: nearly all actives have a fitted effect of over 60% in size; note: potency is the fitted concentration of half-maximal effect; for max response: % is set by controls: 0 for no effect and ±100 for the full control effect
Summary of the method: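 Cells exposed to compounds for 48 or 72 hr at 37 degrees Celsius. Viability read as ATP-coupled luminescence with CellTiter-Glo after 10 min at room temperature.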

CAOV3 = experiment: Primary qHTS to identify gynecologic anti-cancer compounds using libraries of approved drugs and bioactive compounds (AID 1345084); settings: Gynecologic cancer cell panel viability, ATPlite luminescence, 48 h; series mostly up to 57.5 µM; note: % is set by controls: 0 for no effect and ±100 for the full control effect; nearly all actives have a fitted effect of over 55% in size
Summary of the method: (§1)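 Luminescence from the ATPlite ATP-monitoring reagent indicates viable cell number; lower signal means cytotoxicity. Cells received compound 16 h after seeding and were exposed for 48 h across five concentrations.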

Es-2 = experiment: as above; settings: Gynecologic cancer cell panel viability, ATPlite luminescence, 48 h; series mostly up to 57.5 µM
Summary of the method: as §1

HeLa = experiment: as above; settings: Gynecologic cancer cell panel viability, ATPlite luminescence, 48 h; series mostly up to 57.5 µM
Summary of the method: as §1

**Q.** Which Potency (W2) does the source give for `CC1=CCC(C(C)(C)O)CC1` (stereo not given) here?
**A.** Its Potency is “inactive”.

**Q.** And the max response (KB-3-1)?
**A.** Its max response is 6.57%.

**Q.** How did the Potency (W2) turn out when `COC(=O)[C@H]1[C@H]2C[C@@H]3c4[nH]c5ccccc5c4CCN3C[C@H]2C[C@@H](OC(=O)c2cc(OC)c(OC)c(OC)c2)[C@@H]1OC` was run?
**A.** The Potency was 0.151 µM (active).

**Q.** What about the Potency (KB-3-1) of the same compound?
**A.** The Potency was 7.31 µM (active).

**Q.** And the max response (KB-3-1)?
**A.** Its max response is -19.2%.

**Q.** With `C[C@H](CCC(=O)O)[C@H]1CC[C@H]2[C@@H]3[C@H](O)C[C@@H]4C[C@H](O)CC[C@]4(C)[C@H]3CC[C@]12C` as the compound, how does the max response (KB-3-1) read?
**A.** The max response was 0.682%.

**Q.** `CCOc1ccc2c(c1)C(C)=CC(C)(C)N2` was tested. Which Potency (W2) did it give?
**A.** Its Potency is “inactive”.

**Q.** And the max response (KB-3-1)?
**A.** The max response was -2.71%.

**Q.** With `NCc1ccccc1CC(=O)N[C@@H]1C(=O)N2C(C(=O)O)=C(CSc3nnnn3CC(=O)O)CS[C@H]12` as the compound, how does the max response (KB-3-1) read?
**A.** Its max response is -8.7%.

**Q.** Which results are given for `CO[C@H](C(=O)[C@@H](O)[C@@H](C)O)C1Cc2cc3cc(O[C@H]4C[C@@H](O[C@H]5C[C@@H](O)[C@H](O)[C@@H](C)O5)[C@@H](O)[C@@H](C)O4)c(C)c(O)c3c(O)c2C(=O)[C@H]1O[C@H]1C[C@@H](O[C@H]2C[C@@H](O[C@H]3C[C@](C)(O)[C@H](O)[C@@H](C)O3)[C@H](O)[C@@H](C)O2)[C@H](O)[C@@H](C)O1` (stereo not given in full)?
**A.** Potency (W2): 0.169 µM (active); Potency (KB-3-1): 1.16 µM (active)

**Q.** `O=S(=O)(O)O` was tested. Which Potency (W2) did it give?
**A.** The Potency was “inactive”.

**Q.** What about the max response (KB-3-1) of the same compound?
**A.** The max response was 5.37%.

**Q.** How did the Potency (W2) turn out when `IC(I)I` was run?
**A.** Its Potency is “inactive”.

**Q.** And the max response (KB-3-1)?
**A.** The max response was 9.13%.

**Q.** How did the max response (KB-3-1) turn out when `C=C(NC(=O)C(=C)NC(=O)c1csc(C2=N[C@@H]3c4csc(n4)[C@H]4NC(=O)c5csc(n5)[C@H]([C@](C)(O)[C@@H](C)O)NC(=O)[C@H]5CSC(=N5)C(=CC)NC(=O)C([C@@H](C)O)NC(=O)c5csc(n5)[C@]3(CC2)NC(=O)[C@H](C)NC(=O)C(=C)NC(=O)[C@H](C)NC(=O)C([C@@H](C)CC)NC2C=Cc3c([C@H](C)O)cc(nc3C2O)C(=O)O[C@@H]4C)n1)C(N)=O` (stereo not given in full) was run?
**A.** The max response was -16.7%.

**Q.** How did the Potency (W2) turn out when `Cc1c(C)c2c(c(C)c1O)CC[C@@](C)(CCC[C@@H](C)CCC[C@@H](C)CCCC(C)C)O2` was run?
**A.** Its Potency is “inactive”.

**Q.** Which results are given for `CC1=C(/C=C/C(C)=C/C=C/C(C)=C/C=C/C=C(C)/C=C/C=C(C)/C=C/C2=C(C)CCCC2(C)C)C(C)(C)CCC1`?
**A.** Potency (W2): inactive; max response (KB-3-1): -7.35%

**Q.** For `CCOC(=O)O[C@]1(C(=O)COC(=O)CC)CC[C@H]2[C@@H]3CCC4=CC(=O)C=C[C@]4(C)[C@H]3[C@@H](O)C[C@@]21C`, which max response (KB-3-1) is on record?
**A.** Its max response is 0.126%.

**Q.** Which Potency (W2) does the source give for `CCC(=O)NCCC1CCc2ccc3c(c21)CCO3` (stereo not given) here?
**A.** The Potency was “inactive”.

**Q.** What about the max response (KB-3-1) of the same compound?
**A.** Its max response is -7.29%.

**Q.** With `O=C1C(=O)c2ncccc2-c2cccnc21` as the compound, how does the Potency (W2) read?
**A.** The Potency was 1.07 µM (active).

**Q.** And the Potency (KB-3-1)?
**A.** The Potency was 4.61 µM (active).

**Q.** How did the max response (KB-3-1) turn out when `CCCCC(CC)COC(=O)CC(C(=O)OCC(CC)CCCC)S(=O)(=O)O` (stereo not given) was run?
**A.** The max response was -3.48% and -14.8%.

**Q.** How did the Potency (CAOV3) turn out when `Nc1c(Br)cc(Br)cc1CNC1CCC(O)CC1` (stereo not given) was run?
**A.** The Potency was “inactive”.

**Q.** And the Potency (Es-2)?
**A.** Its Potency is “inactive”.

**Q.** What about the Potency (HeLa) of the same compound?
**A.** The Potency was “inactive”.

**Q.** For `C=CCSSSCC=C`, which Potency (W2) is on record?
**A.** The Potency was “inactive”.

**Q.** What about the max response (KB-3-1) of the same compound?
**A.** Its max response is -7.72%.

**Q.** What does the source list for `Nc1c(N=Nc2ccc(-c3ccc(N=Nc4cc(S(=O)(=O)O)c5ccccc5c4N)cc3)cc2)cc(S(=O)(=O)O)c2ccccc12`?
**A.** Potency (W2): inactive; max response (KB-3-1): -9%

**Q.** Which Potency (W2) does the source give for `O=C(Nc1cccc(C(F)(F)F)c1)c1cc(Br)cc(Br)c1O` here?
**A.** Its Potency is 6.75 µM (active).

**Q.** What about the Potency (KB-3-1) of the same compound?
**A.** The Potency was 16.4 µM (active).

**Q.** How did the Potency (W2) turn out when `O=CCCCC=O` was run?
**A.** The Potency was 13.5 µM (active).

**Q.** And the max response (KB-3-1)?
**A.** Its max response is -2.08%.

**Q.** `O=C(O)CCC(=O)C(=O)O` was tested. Which Potency (W2) did it give?
**A.** The Potency was “inactive”.

**Q.** What about the max response (KB-3-1) of the same compound?
**A.** Its max response is -11.9%.

**Q.** How did the Potency (W2) turn out when `CN(C)CCCN1c2ccccc2C(C)(C)c2ccccc21` was run?
**A.** The Potency was 4.26 µM (active).

**Q.** And the max response (KB-3-1)?
**A.** Its max response is -18.4%.

**Q.** `CC(C)NCC1CCc2cc(CO)c([N+](=O)[O-])cc2N1` (stereo not given) was tested. Which max response (KB-3-1) did it give?
**A.** The max response was 2.46%.

**Q.** For `CC(C)C[C@@H]1NC(=O)[C@H](CCCN)NC(=O)[C@H](C(C)C)NC(=O)[C@@H]2CCCN2C(=O)[C@@H](Cc2ccccc2)NC(=O)[C@H](CC(C)C)NC(=O)[C@H](CCCN)NC(=O)[C@H](C(C)C)NC(=O)[C@@H]2CCCN2C(=O)[C@@H](Cc2ccccc2)NC1=O` (cyclo(V[Orn]L[dF]PV[Orn]L[dF]P)), which Potency (KB-3-1) is on record?
**A.** The Potency was 0.82 µM (active).

**Q.** What does the source list for `CCCCCCCC/C=C\CCCCCCCC(=O)O`?
**A.** Potency (W2): inactive; max response (KB-3-1): 4.43%

**Q.** How did the Potency (W2) turn out when `CCCCCCCC(=O)O` was run?
**A.** Its Potency is “inactive”.

**Q.** What about the max response (KB-3-1) of the same compound?
**A.** Its max response is -16.7%.

**Q.** How did the Potency (W2) turn out when `CCCCCCCCCCCC[n+]1ccc2ccccc2c1` was run?
**A.** The Potency was 0.301 µM (active).

**Q.** And the Potency (KB-3-1)?
**A.** The Potency was 14.6 µM (active).

**Q.** How did the Potency (W2) turn out when `CCCCC(=O)O[C@]1(C(=O)CO)[C@H](C)C[C@H]2[C@@H]3CCC4=CC(=O)C=C[C@]4(C)[C@@]3(F)[C@@H](O)C[C@@]21C` was run?
**A.** Its Potency is 13.5 µM (active).

**Q.** What about the max response (KB-3-1) of the same compound?
**A.** The max response was 32.2%.

**Q.** `COC(C(=O)C(O)C(C)O)C1Cc2cc3cc(OC4CC(OC5CC(O)C(O)C(C)O5)C(O)C(C)O4)c(C)c(O)c3c(O)c2C(=O)C1OC1CC(OC2CC(OC3CC(C)(O)C(O)C(C)O3)C(O)C(C)O2)C(O)C(C)O1` (stereo not given) was tested. Which Potency (W2) did it give?
**A.** The Potency was 0.426 µM (active).

**Q.** And the Potency (KB-3-1)?
**A.** Its Potency is 1.46 µM (active).

**Q.** Which max response (KB-3-1) does the source give for `CC[C@@H](C(=O)[C@@H](C)[C@@H](O)[C@H](C)CCc1ccc(C)c(O)c1C(=O)O)[C@H]1O[C@](CC)([C@H]2CC[C@](O)(CC)[C@H](C)O2)C[C@@H]1C` here?
**A.** The max response was 10.1%.

**Q.** Which Potency (W2) does the source give for `CC(O)CO` (stereo not given) here?
**A.** Its Potency is “inactive”.

**Q.** What about the max response (KB-3-1) of the same compound?
**A.** The max response was -18.9%.

**Q.** With `Cc1c(C)c2c(c(C)c1O)CC[C@@](C)(CCC[C@H](C)CCC[C@H](C)CCCC(C)C)O2` as the compound, how does the Potency (W2) read?
**A.** Its Potency is “inactive”.

**Q.** And the max response (KB-3-1)?
**A.** The max response was 4.35% and -16.8%.

**Q.** Which Potency (W2) does the source give for `CCCCC/C=C\C/C=C\CCCCCCCC(=O)O` here?
**A.** Its Potency is “inactive”.

**Q.** What about the max response (KB-3-1) of the same compound?
**A.** The max response was -13.1%.

**Q.** Which Potency (W2) does the source give for `CC(=O)Oc1cc(C)c(OC(C)=O)c2ccccc12` here?
**A.** Its Potency is 5.36 µM (active).

**Q.** And the max response (KB-3-1)?
**A.** Its max response is 4.15%.

**Q.** How did the Potency (W2) turn out when `C[C@]12CCC(=O)C=C1CC[C@@H]1[C@@H]2[C@@H](O)C[C@@]2(C)[C@H]1CC[C@]2(O)C(=O)COP(=O)(O)O` was run?
**A.** Its Potency is “inactive”.

**Q.** What about the max response (KB-3-1) of the same compound?
**A.** Its max response is 13.4%.

**Q.** Which results are given for `CCCCCCCCCCCCCC[n+]1ccc(C)cc1`?
**A.** Potency (W2): 1.69 µM (active); Potency (KB-3-1): 18.4 µM (active)
